Screens (PubChem BioAssay)
The list is not random: actives were taken first. Their share in the collection is about 3.1%.
DRD3 antagonist: D3 dopamine receptor (human) antagonism | P35462 | D3R cells, DiscoveRx beta-arrestin luminescence, antagonist mode; active compounds read low | max response, negative = inhibition, % | 360,000 compounds, 2.5% hits | AID 652054; in the data active = max response below about -50%; inconclusive = no clear call, values can overlap the other calls; note: % is set by controls: 0 for no effect and ±100 for the full control effect
Target sequence (P35462 whole entry, looked up): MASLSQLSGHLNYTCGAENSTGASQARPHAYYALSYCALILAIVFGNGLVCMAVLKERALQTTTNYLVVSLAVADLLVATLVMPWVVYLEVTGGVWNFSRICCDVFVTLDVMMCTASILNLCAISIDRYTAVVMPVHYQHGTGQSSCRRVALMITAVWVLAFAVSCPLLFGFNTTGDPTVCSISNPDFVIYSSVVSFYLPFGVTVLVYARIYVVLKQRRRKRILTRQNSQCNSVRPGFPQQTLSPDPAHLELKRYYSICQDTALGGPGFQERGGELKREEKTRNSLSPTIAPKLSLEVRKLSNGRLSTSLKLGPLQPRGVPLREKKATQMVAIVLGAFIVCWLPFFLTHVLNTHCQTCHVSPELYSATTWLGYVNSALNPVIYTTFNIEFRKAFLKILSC
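Cells plated overnight at 1500 cells/well, then exposed to library compounds with dopamine controls for 90 minutes at 37 degrees C. DiscoveRx reagent added for 30–60 minutes at room temperature; luminescence read, quantitative HTS format.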
D3 ag: activates the human D3 dopamine receptor; P35462; max activation, %; 410,000 compounds, 0.58% hits; AID 652048; D3R DiscoveRx beta-arrestin cells, luminescence, 90 min; in the data active = max activation above about 30%; note: 0% is about no effect
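Cells at 1500/well, incubated overnight, then treated with pinned compounds (dopamine as control) for 90 min at 37 degrees C. DiscoveRx reagent added for 30 - 60 minutes at room temperature; luminescence read.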
uPA generation: blocks generation of uPA at the cell surface | cell surface uPA generation assay, qHTS | Potency, µM (top dose mostly 38.3 µM), for inactives: top-dose activity change, negative = inhibition, most hits filed as inhibitors | 330,000 compounds, 0.31% hits | AID 540303; active = well fitted inhibition curve with a large enough effect; inconclusive = small, poorly fitted or top-dose-only effect; inactive = no such curve, though single readings can be large or run the other way; tested in mouse RAW 264.7 cells; note: potency is the fitted concentration of half-maximal effect; % is set by controls: 0 for no effect and ±100 for the full control effect; nearly all actives have a fitted effect of over 55% in size
RGS4 inhibitor: blocks human RGS4-accelerated GTP hydrolysis | P49798 | Transcreener GDP fluorescence polarization, RGS4-accelerated GTP hydrolysis | Potency, µM (series often up to 114 µM), inactives show at the top dose activity change, negative = inhibition, usual class: inhibitors | 390,000 compounds, 0.039% hits | AID 504845; active = well fitted inhibition curve with a large enough effect; inconclusive = small, poorly fitted or top-dose-only effect; inactive = no such curve, though single readings can be large or run the other way; note: potency is the fitted concentration of half-maximal effect; % is set by controls: 0 for no effect and ±100 for the full control effect; nearly all actives have a fitted effect of over 75% in size
Target sequence (P49798 whole entry, looked up): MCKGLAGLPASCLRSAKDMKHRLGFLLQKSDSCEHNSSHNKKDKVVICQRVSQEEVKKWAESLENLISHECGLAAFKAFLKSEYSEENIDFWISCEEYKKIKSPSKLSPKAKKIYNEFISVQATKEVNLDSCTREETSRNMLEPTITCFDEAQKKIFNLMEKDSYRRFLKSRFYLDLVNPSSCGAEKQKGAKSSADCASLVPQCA
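MLSMR compounds (23 nl, pin-transferred) preincubated 10 min at room temperature with a 500nM (2x) first reagent, then RGS4 at 900nM (2x) plus Transcreener GDP mix added; fluorescence polarization (620/688 nm) read before and after 90 min at 30 °C.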
* hit, by the source's call; i = inactive; ? = inconclusive; nt = not tested or not shown; ! = repeats disagree; [ ] = remark or other dose.

SMILES	DRD3 antagonist	D3 ag	uPA generation	RGS4 inhibitor
S=c1[nH]nc(-c2ccccc2)n1C1C=CCCC1 (configuration not stated)	-54.9*	-3.1	-4.4%	-23.1%
COc1cc(C(=O)Nc2ccc(S(=O)(=O)N3CCOCC3)cc2)c([N+](=O)[O-])cc1OC	-10.9	40.2*	4.5%	-15.9%
CCc1nc(-c2ccc(OC)c(OC)c2)cc2cc(OC)c(OC)cc12	53.1	36.1*	-16.6%	5.8%
COc1ccc(C(CNC(=O)c2cccc(S(=O)(=O)Nc3ccccc3OC)c2)N2CCCC2)cc1 (configuration not stated)	-64.7*	-30.8	-24.5%	20.4%
Cc1[nH]c2ccccc2c1C(=O)CN1CCN(C/C=C/c2ccccc2)CC1	-2.8	-3.2	4.6%	-9.3%
COc1ccc(-n2nc3cc(C)c(NC(=O)c4ccc(-c5ccc(Cl)cc5)o4)cc3n2)cc1	nt	-3.6	nt	1.5%
OC(CSc1ccccc1Cl)CN1CCN(c2ccc(F)cc2)CC1 (configuration not stated)	-81.4*	-28.0	nt	-8.2%
COc1cc2[nH]c(=O)n(CCCCCC(=O)NCCCN3CCOCC3)c(=O)c2cc1OC	5.5	2.9	0.2%	-8.6%
C=CCc1ccc(OCCn2cncn2)c(OC)c1	13.8	0.1	1.3%	-11.0%
O=C(c1ccc2c(c1)N(Cc1cccc(Cl)c1)C(=O)c1ccccc1S2(=O)=O)N1CCC(Cc2ccccc2)CC1	nt	3.5	nt	6.9%
O=S1(=O)C=C[C@@H](COCc2ccccc2)N1Cc1ccc(Br)cc1	-50.8*	-10.4	nt	nt
Cn1cnc([N+](=O)[O-])c1S(=O)(=O)Nc1ccccc1	-9.8	-19.2	-14.4%	20.4%
Cc1ccc(C(=O)NCCN2CCC(n3c(=O)[nH]c4ccccc43)CC2)cc1C	-110.8*	-16.9	nt	nt
CC1CCN(S(=O)(=O)c2ccc(Oc3ccc([N+](=O)[O-])cc3)cc2)CC1	-81.1*	-19.0	nt	9.3%
COc1cc2c(cc1OC)CN(CCC(=O)c1ccc(Br)cc1)CC2	-52.9*	-18.3	0.7%	?
CCCCc1nn2c(=O)cc(COC(=O)c3cccs3)nc2s1	nt	6.4	nt	-13.4%
CN(c1ccccc1)S(=O)(=O)c1ccc(C(=O)OCC(=O)NCc2cccs2)cc1	-12.4	-5.5	?	2.7%
C[C@@H](NCCCn1cnc2c(OCc3ccccc3)ncnc21)c1cccc2ccccc12	?	-46.7	-11.3%	5.8%
Nc1nc(NCc2ccccc2)c2[nH]cnc2n1	nt	nt	nt	-22.9%
O=C1CCCc2cc(S(=O)(=O)NCC3CCC(C(=O)Nc4ccccc4F)CC3)ccc2N1 (configuration not stated)	nt	5.6	nt	-1.4%
O=C(NNS(=O)(=O)c1ccc(Cl)cc1)c1cccs1	-61.5*	8.0	-3.7%	32.9%
O=C(C1COc2ccccc2O1)N(Cc1cccnc1)c1nc2ccc(F)cc2s1 (configuration not stated)	nt	-9.0	nt	-15.4%
Cc1ccc(C2=Nc3ccccc3N(CC(=O)Nc3ccccc3C)C(=O)C2)cc1C	nt	-7.2	nt	2.4%
Cc1ccc(CNC(=O)C2CCN(Cc3nc(-c4ccccc4C)oc3C)CC2)cc1	nt	-6.1	nt	-7.6%
O=S(=O)(N(Cc1ccccc1)[C@@H](CO)Cc1ccccc1)N(Cc1ccccc1)[C@@H](CO)Cc1ccccc1	75.4	84.5*	18.3%	11.2%
SMILES	DRD3 antagonist	D3 ag	uPA generation	RGS4 inhibitor
O=C1NC[C@H](Cc2ccccc2)N(CC2CCN(CCCCc3ccccc3)CC2)C1=O	-50.5*	-46.0	20.3%	13.3%
COc1ccc(C(C)C)cc1S(=O)(=O)NCCc1c(C)[nH]c2ccc(C)cc12	nt	6.7	nt	-6.4%
O=C(NCCCN1CCOCC1)c1c(F)cccc1F	-12.7	-5.3	nt	-8.1%
Cc1cc(C)cc(NC(=O)C(=O)NCC(c2ccc3c(c2)OCO3)N2CCN(C)CC2)c1 (configuration not stated)	nt	-10.2	nt	-3.2%
COc1ccc2c(c1)[nH]c1c(N3CCN(Cc4ccc5c(c4)OCO5)CC3)ncnc12	41.6	13.1	-9.2%	-12.1%
Cc1ccc(C2C3=C(CC(C)(C)CC3=O)Nc3onc(C)c32)cc1 (configuration not stated)	?	7.2	-9.4%	12.0%
COc1ccc(C(=O)N2CCCC(N3CCN(c4ccccc4F)CC3)C2)c(OC)n1 (configuration not stated)	-19.7	38.4*	-2.0%	-11.3%[56.9 µM]
NC(=O)[C@H](Cc1cc2ccccc2s1)NC(=O)[C@@H]1CC2(CC(c3cccc(NC(=O)[C@@H]4CCC(=O)N4)c3)=NO2)CN1C(=O)/C=C/Sc1ccccc1 (some centres not stated)	1.9	-10.7	10.9%	?
C=CCn1nc(-c2ccccc2)cc1C(=O)OCC	111.7	40.0*	15.5%	13.6%
COc1ccccc1NC(=O)C1=C(C)Nc2c(C(=O)Nc3ccc(F)cc3)cnn2C1c1ccc(Cl)cc1 (configuration not stated)	nt	-3.4	nt	5.8%
Nc1ccc2nc(-c3ccc(Cl)cc3)[nH]c2c1	-8.2	-6.6	4.47µM*	?
O=C(O)CCn1cc(-c2ccc(Cl)cc2)nc1-c1ccc(Cl)nc1	0.0	8.5	10.3%	-22.8%
CCOCN(C(=O)Cn1cnc2cc(C)c(C)cc21)c1c(C)cccc1CC	nt	4.4	nt	-11.4%
Cc1nn(Cc2ccccc2Cl)c2sc(C(=O)Nc3nccs3)cc12	-9.1	31.8*	1.3%	-28.3%
O=C(NCc1ccccc1C(F)(F)F)c1cccc2c1C(=O)c1ccc(N3CCCCC3)cc1S2(=O)=O	56.3	32.9*	6.1%	24.7%
COc1ccc(/C=N/N2CCN(Cc3ccc(C)cc3)CC2)cc1Br	-91.7*	-8.3	-3.7%	-2.4%
COc1cc2[nH]c(=O)n(CCC(=O)NCCCN3CCN(c4ccccc4F)CC3)c(=O)c2cc1OC	?	30.4*	6.0%	-4.4%
CCCc1cc(=O)n2c(C(=O)Nc3ccc(OCC)cc3)c(C(=O)Nc3ccc(C)cc3)sc2n1	nt	8.1	nt	-12.5%
CN1CCCN(C(=O)c2cc3c(s2)CCCC3)CC1	-56.3*	-21.0	10.7%	22.5%
CCc1nc2ccc(C(=O)NCCCN3CCCC3=O)cn2c1N(CC)C(C)=O	-55.9*	-4.7	nt	nt
COC(=O)C1CCN(C(=O)COc2ccc(S(=O)(=O)N3CCOCC3)cc2Cl)CC1	-2.1	62.8*	4.3%	16.2%
Cc1ncoc1C(=O)NC1CCCc2c1cnn2-c1ccc(C(C)(C)C)cc1 (configuration not stated)	34.4	30.2*	?	3.1%
COc1ccccc1-c1nnc(NC(=O)c2ccc(S(=O)(=O)N(C)Cc3ccccc3)cc2)o1	-77.9*	4.1	-3.5%	-46.6%
N#CCCN1CCN(Cc2cc(-c3ccccc3)ccc2O)CC1	-95.6*	-10.5	-3.1%	-9.2%
C/C=C/c1ccc(OCCNCc2ccccc2)c(OC)c1	-77.0*	-19.2	-11.3%	15.1%
Cn1c(-c2c(N)n(CCc3ccccc3)c3nc4ccccc4nc23)nc2ccccc21	23.5	46.3*	nt	-4.7%
CCCCN(CC)CCCNC(=O)c1cc2cc3ccc(OC)cc3nc2o1	-71.8*	-1.5	-5.5%	-38.8%
COc1cc(Cl)c(CNC[C@H]2O[C@@H](n3cnc(C(N)=O)n3)[C@H](O)[C@@H]2O)c(Cl)c1O	40.5	1.7	9.7%	5.6%
C[C@@](Cc1ccc(O)c(O)c1)(NN)C(=O)O	5.8	-3.8	-18.9%	42.4%
Nc1ncnc2c1ncn2[C@H]1C[C@H](O)[C@@H](CO)O1	0.0	-17.0	4.6%	8.0%
